Measurements published in the supplement of paper PMC10849652.
The full data set covers some 7,900 targets. This sample favours those with a hit. About 0.6% of all pairs of compound and target were hits. Unmarked numbers belong to inactive results.

Key:
Assay in all cases: log2 fold change, soluble protein after heating vs DMSO (PISA); higher = thermal stabilisation; K562 cells, 10 uM, 30 min; active = over 0.2 and 3.5 SD of the protein, either way, in both replicates (recomputed)
[1] = compound: Cc1ccc(NC(=O)c2ccc(CN3CC[C@H](N(C)C)C3)c(C(F)(F)F)c2)cc1Nc1nccc(-c2cncnc2)n1 [bafetinib]
Summary of the method: (§1)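 Thermal stability values are relative to control samples and come from duplicates. They are expressed as log2 fold changes. For measurement, K562 cells (2×10^6 cells/mL) received 10 μM compound for 30 min, and aliquots were heated for 3 min over 48°C-58°C, pooled, and extracted at 4°C in PBS with 0.5% NP-40. Soluble protein, the supernatant after 21,000xg for 90 min, was quantified by TMTpro 16plex LC-MS/MS with equalised channel sums.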

[2] = compound: Cc1cccc(CC(=O)N2CCc3c2ccc(-c2cn(C)c4ncnc(N)c24)c3F)n1
Summary of the method: as §1

[3] = compound: Cc1cn(-c2cc(NC(=O)c3ccc(C)c(Nc4nccc(-c5cccnc5)n4)c3)cc(C(F)(F)F)c2)cn1 [nilotinib]
Summary of the method: as §1

[4] = compound: Cc1nc(Nc2n[nH]c3c2CN(C(=O)N[C@H](CN(C)C)c2ccccc2)C3(C)C)c2sccc2n1
Summary of the method: as §1

[5] = compound: Cc1nc(Nc2ncc(C(=O)Nc3c(C)cccc3Cl)s2)cc(N2CCN(CCO)CC2)n1 [dasatinib]
Summary of the method: as §1

[6] = compound: Cc1ncc(-c2ccnc(Nc3ccc(S(C)(=O)=O)cc3)n2)n1C(C)C
Summary of the method: as §1

[7] = compound: Cn1cc(-c2ccc3c(c2)CCN3C(=O)Cc2cccc(C(F)(F)F)c2)c2c(N)ncnc21
Summary of the method: as §1

[8] = compound: Cn1cc(-c2ccc3nnc(C(F)(F)c4ccc5ncccc5c4)n3n2)cn1
Summary of the method: as §1

[9] = compound: Cn1cncc1[C@@](N)(c1ccc(Cl)cc1)c1ccc2c(c1)c(-c1cccc(Cl)c1)cc(=O)n2C [tipifarnib]
Summary of the method: as §1

[10] = compound: FC(F)(F)c1ccc(/C=C/c2nc(COc3ccc(CCCCn4ccnn4)cc3)co2)cc1 [mubritinib]
Summary of the method: as §1

[11] = compound: NC(=O)Nc1cc(-c2cccc(F)c2)sc1C(=O)N[C@H]1CCCNC1
Summary of the method: as §1

[12] = compound: NC(=O)c1cnc(N[C@@H]2CCCC[C@@H]2N)nc1Nc1cccc(-n2nccn2)c1
Summary of the method: as §1

[13] = compound: NC1(c2ccc(-c3nc4ccn5c(=O)[nH]nc5c4cc3-c3ccccc3)cc2)CCC1
Summary of the method: as §1

[14] = compound: NCC(=O)Nc1ccc(-n2nc(C(F)(F)F)cc2-c2ccc3c(ccc4ccccc43)c2)cc1
Summary of the method: as §1

[15] = compound: Nc1ccccc1NC(=O)c1ccc(CNC(=O)OCc2cccnc2)cc1 [entinostat]
Summary of the method: as §1

[16] = compound: O=C(CCCCCCC(=O)Nc1ccccc1)NO [vorinostat]
Summary of the method: as §1

[17] = compound: O=C(CCCCCCNC(=O)c1cnc(N(c2ccccc2)c2ccccc2Cl)nc1)NO [citarinostat]
Summary of the method: as §1

[18] = compound: O=C(O)c1ccc2c(c1)nc(Nc1cccc(Cl)c1)c1ccncc12 [silmitasertib]
Summary of the method: as §1

[19] = compound: O=C1NC(=O)C(c2cnc3ccccn23)=C1c1cn2c3c(cc(F)cc13)CN(C(=O)N1CCCCC1)CC2
Summary of the method: as §1

[20] = compound: c1cc(OCCN2CCCCC2)cc(-c2n[nH]c3ccc(-c4nnc[nH]4)cc23)c1
Summary of the method: as §1

Sequence of UniProt Q13137 (Q13137 whole entry, looked up): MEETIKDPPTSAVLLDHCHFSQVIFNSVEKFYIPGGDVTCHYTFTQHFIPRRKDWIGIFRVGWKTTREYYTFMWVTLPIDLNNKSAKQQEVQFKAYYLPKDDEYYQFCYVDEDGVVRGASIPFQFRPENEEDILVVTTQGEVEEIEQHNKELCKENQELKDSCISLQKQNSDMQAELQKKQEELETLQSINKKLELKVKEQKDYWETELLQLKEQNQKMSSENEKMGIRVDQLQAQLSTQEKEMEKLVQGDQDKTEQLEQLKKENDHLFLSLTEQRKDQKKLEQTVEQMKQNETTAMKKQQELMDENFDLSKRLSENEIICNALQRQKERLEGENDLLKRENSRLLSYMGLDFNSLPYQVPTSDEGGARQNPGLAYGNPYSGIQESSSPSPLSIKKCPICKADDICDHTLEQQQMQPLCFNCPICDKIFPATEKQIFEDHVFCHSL
Sequence of UniProt Q96G23 (Q96G23 whole entry, looked up): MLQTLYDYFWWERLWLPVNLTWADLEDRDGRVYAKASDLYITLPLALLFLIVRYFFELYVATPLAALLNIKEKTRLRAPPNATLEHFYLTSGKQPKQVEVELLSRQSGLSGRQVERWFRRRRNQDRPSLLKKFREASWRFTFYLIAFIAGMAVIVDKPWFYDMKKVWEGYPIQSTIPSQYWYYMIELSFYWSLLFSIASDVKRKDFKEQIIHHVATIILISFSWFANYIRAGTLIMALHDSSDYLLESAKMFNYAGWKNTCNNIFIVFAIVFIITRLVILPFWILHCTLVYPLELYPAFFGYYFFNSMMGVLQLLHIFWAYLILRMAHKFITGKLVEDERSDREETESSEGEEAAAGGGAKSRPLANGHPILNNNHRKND
Sequence of UniProt Q01459 (Q01459 whole entry, looked up): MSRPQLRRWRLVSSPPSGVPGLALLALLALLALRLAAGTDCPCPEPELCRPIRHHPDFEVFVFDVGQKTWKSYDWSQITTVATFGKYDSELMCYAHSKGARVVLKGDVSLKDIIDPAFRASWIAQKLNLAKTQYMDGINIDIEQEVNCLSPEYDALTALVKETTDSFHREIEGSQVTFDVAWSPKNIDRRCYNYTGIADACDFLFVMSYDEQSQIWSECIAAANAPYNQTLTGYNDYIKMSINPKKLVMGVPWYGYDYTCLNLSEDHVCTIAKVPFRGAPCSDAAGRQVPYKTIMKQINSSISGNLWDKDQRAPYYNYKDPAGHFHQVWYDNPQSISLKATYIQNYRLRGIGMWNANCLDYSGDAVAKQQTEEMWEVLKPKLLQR
Sequence of UniProt P42574 (P42574 whole entry, looked up): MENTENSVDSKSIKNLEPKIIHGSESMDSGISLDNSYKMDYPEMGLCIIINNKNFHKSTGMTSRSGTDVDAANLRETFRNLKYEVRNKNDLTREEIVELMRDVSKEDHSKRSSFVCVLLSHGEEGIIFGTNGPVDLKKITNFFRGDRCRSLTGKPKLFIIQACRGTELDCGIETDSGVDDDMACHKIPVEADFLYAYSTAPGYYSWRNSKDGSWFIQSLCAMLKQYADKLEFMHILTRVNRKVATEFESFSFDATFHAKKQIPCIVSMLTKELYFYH
Sequence of UniProt Q12873 (Q12873 whole entry, looked up): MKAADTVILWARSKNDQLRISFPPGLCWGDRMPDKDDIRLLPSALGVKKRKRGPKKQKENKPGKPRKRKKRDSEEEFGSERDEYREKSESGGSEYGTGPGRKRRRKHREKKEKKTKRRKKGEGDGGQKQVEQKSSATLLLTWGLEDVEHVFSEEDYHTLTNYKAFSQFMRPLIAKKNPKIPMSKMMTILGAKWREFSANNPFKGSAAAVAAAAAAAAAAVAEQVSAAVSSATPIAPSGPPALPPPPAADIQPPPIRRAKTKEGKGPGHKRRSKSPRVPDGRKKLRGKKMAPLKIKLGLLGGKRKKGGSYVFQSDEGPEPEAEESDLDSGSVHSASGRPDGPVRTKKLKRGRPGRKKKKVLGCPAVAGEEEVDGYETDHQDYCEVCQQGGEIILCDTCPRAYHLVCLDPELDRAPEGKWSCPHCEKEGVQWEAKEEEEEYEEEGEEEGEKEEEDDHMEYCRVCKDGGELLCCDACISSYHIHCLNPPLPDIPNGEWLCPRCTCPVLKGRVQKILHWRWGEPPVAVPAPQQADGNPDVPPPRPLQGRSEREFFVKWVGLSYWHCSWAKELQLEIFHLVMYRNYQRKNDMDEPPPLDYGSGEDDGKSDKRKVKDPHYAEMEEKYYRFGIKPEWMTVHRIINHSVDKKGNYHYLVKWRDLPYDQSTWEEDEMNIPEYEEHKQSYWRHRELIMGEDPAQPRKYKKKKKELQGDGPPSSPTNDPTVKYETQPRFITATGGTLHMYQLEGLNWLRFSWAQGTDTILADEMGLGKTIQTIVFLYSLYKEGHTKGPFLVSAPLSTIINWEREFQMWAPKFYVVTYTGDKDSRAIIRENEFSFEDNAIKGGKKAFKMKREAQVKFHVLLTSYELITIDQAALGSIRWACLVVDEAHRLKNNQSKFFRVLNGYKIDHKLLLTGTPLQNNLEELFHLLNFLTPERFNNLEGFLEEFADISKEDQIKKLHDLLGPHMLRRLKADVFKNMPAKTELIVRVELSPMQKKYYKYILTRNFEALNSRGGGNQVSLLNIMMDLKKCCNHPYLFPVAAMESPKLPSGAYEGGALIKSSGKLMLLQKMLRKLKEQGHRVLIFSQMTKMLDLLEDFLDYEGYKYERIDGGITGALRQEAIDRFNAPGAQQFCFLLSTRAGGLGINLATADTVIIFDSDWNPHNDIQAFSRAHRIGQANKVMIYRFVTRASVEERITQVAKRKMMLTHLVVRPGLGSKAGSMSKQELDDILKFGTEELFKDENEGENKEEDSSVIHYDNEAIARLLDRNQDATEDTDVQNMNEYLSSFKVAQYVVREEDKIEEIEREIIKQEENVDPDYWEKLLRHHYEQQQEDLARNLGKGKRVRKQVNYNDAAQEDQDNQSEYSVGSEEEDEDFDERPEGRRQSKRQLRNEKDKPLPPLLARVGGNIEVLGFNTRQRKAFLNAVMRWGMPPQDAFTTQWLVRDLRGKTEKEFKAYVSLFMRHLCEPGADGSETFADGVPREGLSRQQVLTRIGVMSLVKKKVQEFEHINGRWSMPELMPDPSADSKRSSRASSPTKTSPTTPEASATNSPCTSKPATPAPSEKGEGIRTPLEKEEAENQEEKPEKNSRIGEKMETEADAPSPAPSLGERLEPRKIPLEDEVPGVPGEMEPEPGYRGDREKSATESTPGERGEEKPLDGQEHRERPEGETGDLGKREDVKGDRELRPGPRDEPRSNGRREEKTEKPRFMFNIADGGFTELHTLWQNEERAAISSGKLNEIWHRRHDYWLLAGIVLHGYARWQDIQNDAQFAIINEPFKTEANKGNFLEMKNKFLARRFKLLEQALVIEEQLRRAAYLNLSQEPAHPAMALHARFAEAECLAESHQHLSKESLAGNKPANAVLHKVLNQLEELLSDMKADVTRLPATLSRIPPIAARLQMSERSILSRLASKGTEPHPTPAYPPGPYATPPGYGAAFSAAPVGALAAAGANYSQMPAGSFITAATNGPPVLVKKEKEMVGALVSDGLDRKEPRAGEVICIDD
Sequence of UniProt P21964 (P21964 whole entry, looked up): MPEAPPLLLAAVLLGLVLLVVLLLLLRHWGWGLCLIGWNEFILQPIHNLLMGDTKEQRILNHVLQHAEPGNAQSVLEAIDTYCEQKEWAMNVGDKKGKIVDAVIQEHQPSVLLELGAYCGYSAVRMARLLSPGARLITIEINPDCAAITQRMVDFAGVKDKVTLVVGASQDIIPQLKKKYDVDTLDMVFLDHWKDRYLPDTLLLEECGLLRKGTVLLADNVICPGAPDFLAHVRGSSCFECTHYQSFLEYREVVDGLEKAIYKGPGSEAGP
Sequence of UniProt Q9BT78 (Q9BT78 whole entry, looked up): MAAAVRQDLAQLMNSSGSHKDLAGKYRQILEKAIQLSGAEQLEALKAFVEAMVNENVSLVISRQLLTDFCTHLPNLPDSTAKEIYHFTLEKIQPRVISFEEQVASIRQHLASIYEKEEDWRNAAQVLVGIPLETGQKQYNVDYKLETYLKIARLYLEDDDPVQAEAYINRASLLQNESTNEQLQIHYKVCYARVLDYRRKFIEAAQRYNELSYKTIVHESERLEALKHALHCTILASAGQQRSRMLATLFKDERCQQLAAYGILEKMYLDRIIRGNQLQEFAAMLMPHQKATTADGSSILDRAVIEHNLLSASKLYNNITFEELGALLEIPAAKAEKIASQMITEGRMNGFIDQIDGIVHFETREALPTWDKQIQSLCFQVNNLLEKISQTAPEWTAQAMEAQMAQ
Sequence of UniProt P86791 (P86791 whole entry, looked up): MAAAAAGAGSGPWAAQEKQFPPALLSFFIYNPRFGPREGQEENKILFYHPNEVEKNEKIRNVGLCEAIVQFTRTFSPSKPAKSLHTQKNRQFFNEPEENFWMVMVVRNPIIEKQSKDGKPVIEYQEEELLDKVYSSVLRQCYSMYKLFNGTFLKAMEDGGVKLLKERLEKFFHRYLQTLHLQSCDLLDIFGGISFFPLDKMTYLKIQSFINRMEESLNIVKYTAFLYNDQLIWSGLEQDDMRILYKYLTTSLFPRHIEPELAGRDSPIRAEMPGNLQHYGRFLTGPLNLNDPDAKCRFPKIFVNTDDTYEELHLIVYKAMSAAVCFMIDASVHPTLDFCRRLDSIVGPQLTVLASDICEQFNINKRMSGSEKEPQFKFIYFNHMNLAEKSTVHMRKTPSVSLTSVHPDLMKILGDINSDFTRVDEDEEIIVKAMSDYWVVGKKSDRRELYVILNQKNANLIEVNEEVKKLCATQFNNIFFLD
Sequence of UniProt Q96CF2 (Q96CF2 whole entry, looked up): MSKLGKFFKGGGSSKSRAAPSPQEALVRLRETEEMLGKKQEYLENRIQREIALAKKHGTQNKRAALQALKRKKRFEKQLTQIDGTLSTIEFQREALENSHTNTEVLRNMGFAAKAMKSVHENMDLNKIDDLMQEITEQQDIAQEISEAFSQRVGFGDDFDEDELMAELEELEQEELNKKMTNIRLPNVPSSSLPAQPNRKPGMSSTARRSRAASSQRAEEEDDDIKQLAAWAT

Target | log2 fold change [1] | log2 fold change [2] | log2 fold change [3] | log2 fold change [4] | log2 fold change [5] | log2 fold change [6] | log2 fold change [7] | log2 fold change [8] | log2 fold change [9] | log2 fold change [10] | log2 fold change [11] | log2 fold change [12] | log2 fold change [13] | log2 fold change [14] | log2 fold change [15] | log2 fold change [16] | log2 fold change [17] | log2 fold change [18] | log2 fold change [19] | log2 fold change [20]
COQ9 (UniProt O75208) | -0.124 | 0.074 | -0.06 | -0.035 | -0.147 | 0.001 | 0.052 | 0.028 | -0.068 | -0.04 | 0.02 | -0.002 | -0.151 | -0.032 | 0.045 | 0.028 | -0.013 | 0.021 | -0.103 | 0.008
COPS4 (UniProt Q9BT78) | 0.003 | 0 | 0 | -0.01 | -0.023 | 0.007 | 0.031 | 0.003 | -0.012 | 0.031 | 0.015 | 0.009 | -0.032 | 0.036 | 0.01 | 0.027 | 0.031 | -0.035 | -0.01 | 0.027
CCNB1 (UniProt P14635) | -0.018 | 0.009 | 0.04 | -0.156 | 0.02 | -0.025 | 0.006 | 0.003 | 0.02 | 0.08 | -0.031 | -0.015 | -0.03 | 0.016 | -0.002 | 0 | 0.031 | -0.015 | -0.076 | -0.032
CHD4 isoform 2 (UniProt Q14839) | 0.068 | -0.018 | -0.143 | -0.267 | -0.059 | -0.137 | -0.063 | -0.002 | -0.083 | -0.06 | -0.043 | -0.07 | -0.122 | -0.039 | 0.022 | 0.049 | 0.063 | 0.099 | -0.023 | -0.069
COPS3 (UniProt Q9UNS2) | -0.05 | -0.027 | 0.006 | 0.004 | -0.02 | -0.012 | 0.014 | 0.04 | 0.004 | 0.023 | 0 | -0.034 | -0.002 | 0.011 | 0.002 | -0.003 | 0.014 | -0.02 | -0.021 | -0.019
CHMP4C (UniProt Q96CF2) | -0.01 | -0.003 | -0.03 | -0.021 | -0.027 | 0 | -0.008 | 0.041 | -0.015 | 0.039 | -0.003 | -0.005 | -0.089 | -0.043 | 0.041 | 0.02 | -0.138 | 0.028 | -0.22 | 0.052
COMT (UniProt P21964) | 0.011 | -0.019 | 0.01 | 0.119 | 0.03 | 0.009 | 0.073 | 0.031 | 0.002 | 0.06 | -0.052 | 0.356 (active) | -0.015 | -0.022 | -0.022 | -0.054 | 0.052 | -0.057 | -0.086 | 0.015
CTBS (UniProt Q01459) | -0.483 (active) | -0.069 | 0.016 | -0.007 | -0.006 | -0.077 | -0.093 | 0.162 | 0.091 | 0.025 | 0.088 | -0.046 | -0.268 | -0.002 | 0.058 | -0.017 | -0.026 | -0.003 | 0.051 | -0.023
CASP3 (UniProt P42574) | -0.031 | -0.042 | 0.013 | -0.012 | 0.002 | -0.007 | 0.008 | -0.022 | -0.055 | 0.007 | 0.051 | 0.053 | 0.075 | 0.043 | -0.029 | 0 | -0.043 | -0.057 | 0.018 | -0.051
CERS2 (UniProt Q96G23) | -0.177 | 0.064 | -0.128 | -0.015 | -0.113 | 0.028 | -0.034 | 0.028 | -0.074 | -0.03 | -0.015 | 0 | -0.103 | -0.019 | 0.04 | 0.057 | 0.035 | -0.018 | 0.027 | -0.087
CALCOCO2 isoform 4 (UniProt Q13137) | -0.647 (active) | -0.061 | -0.039 | 0.038 | 0.01 | 0.1 | -0.013 | -0.035 | -0.015 | -0.025 | -0.017 | -0.075 | -0.324 (active) | -0.185 | -0.006 | -0.006 | 0.035 | 0.047 | 0.071 | -0.034
CHD3 isoform 3 (UniProt Q12873) | 0.01 | 0.004 | -0.093 | -0.274 | -0.086 | -0.172 | -0.06 | 0.063 | -0.089 | -0.058 | 0.023 | -0.152 | -0.113 | -0.013 | 0.036 | 0.101 | 0.057 | 0.154 | 0.057 | -0.101
CPSF3 (UniProt Q9UKF6) | -0.052 | 0.041 | -0.006 | -0.073 | -0.082 | -0.023 | -0.071 | -0.023 | -0.027 | 0.02 | 0.001 | -0.05 | -0.032 | -0.058 | -0.002 | 0.016 | 0.026 | 0.129 | -0.006 | -0.075
CCZ1 (UniProt P86791) | -0.127 | 0.007 | 0.024 | -0.022 | -0.057 | -0.098 | 0.021 | 0.025 | 0.043 | 0.038 | 0.036 | -0.072 | -0.33 (active) | -0.077 | 0.006 | 0.013 | -0.011 | 0.039 | -0.01 | -0.033
CAMK2G isoform 6 (UniProt Q13555) | 0.064 | -0.148 | 0.002 | 0.642 (active) | -0.11 | 0.083 | 0.01 | -0.073 | -0.025 | -0.008 | -0.306 | -0.033 | 0.038 | 0.057 | 0.119 | 0.119 | -0.02 | 0.158 | 0.177 | -0.053
CCAR1 (UniProt Q8IX12) | 0.036 | 0.036 | -0.055 | -0.033 | -0.112 | -0.095 | 0.079 | 0.019 | -0.091 | 0.122 | 0 | -0.068 | -0.198 | -0.035 | 0.021 | 0.067 | 0.018 | -0.049 | -0.043 | -0.016
